Laboratory results reported in ChEMBL document CHEMBL5308504, “Tm Shift (DSF) assay results for EUbOPEN Chemogenomics Library” (2023).
Several values for one entry are separate records, joined by “and”; a condition that tells them apart may be missing. Equal values may be shown once.

Molecular target: Bromodomain-containing protein 4 (Homo sapiens) (UniProt O60885)
Details: Compound concentration 20.0 uM, Protein concentration 2.0 uM, Result type QC Liability

| SMILES | ΔTm |
| --- | --- |
| Nc1ncc2c(n1)-c1c([nH]c3ccc(C4CC4)cc13)CCCC2 | -1.04 °C |
| COc1ccc(C(F)(F)F)cc1NC(=O)Nc1ccc(Oc2cc(C)nc(N)n2)c2ccccc12 | -0.19 °C |
| COc1cc2ncnc(N[C@H](C)c3ccccc3)c2cc1OC1CCN(S(C)(=O)=O)CC1 | -3.35 °C |
| CCOC(=O)N1CCC(CN(Cc2ccc(Cl)cc2)Cc2ccc([N+](=O)[O-])s2)C1 (stereo not drawn) | -2.61 °C |
| CC(=O)c1c(C)c2cnc(Nc3ccc(N4CCN(CCCCNC(=O)COc5cccc6c5C(=O)N(C5CCC(=O)NC5=O)C6=O)CC4)cn3)nc2n(C2CCCC2)c1=O (stereo not drawn) | -0.38 °C |
| COc1cc(N[C@@H]2CCCC[C@]2(O)C(F)(F)F)ccc1F | -2.92 °C |
| Cn1cc(C(=O)O)c2ccc(N3CCC(OCc4c(-c5c(Cl)cccc5Cl)noc4C4CC4)CC3)cc21 | -1.74 °C |
| O=C(O)[C@]1(Cc2cccc(Nc3nccs3)n2)CC[C@@H](Oc2cccc(Cl)c2F)CC1 | 0 °C |
| Cc1nc2cccnc2n2c(-c3cc([C@@]4(O)CCCOC4)ccc3Cl)nnc12 | -1.99 °C |
| CCN(C(=O)CO)[C@H]1CN(/C(=N\C#N)Nc2cccc(OC(F)F)c2)N=C1c1ccc(Cl)c(Cl)c1 | 3.5 °C |
| CN1Cc2nccc(-c3cn(C)nc3-c3ccc(F)cc3)c2C1=O | -1.27 °C |
| Cc1c(N2CCCC2)nc2ccc(Br)cc2c1C(=O)NC[C@H](CCC(=O)O)c1ccccc1Cl | -0.88 °C and -3.16 °C |
| COC(=O)c1ccc2c(c1)NC(=O)/C2=C(\Nc1ccc(-c2nccn2C)cc1)c1ccccc1 | -1.87 °C |
| CC(C)(C#Cc1ccc(NC(=O)COc2ccccc2C(=O)c2ccccc2)c(Cl)c1)C(=O)O | 0.63 °C |
| CSc1nc2c(c(=O)n(C)c(=O)n2C)n1C | -3.81 °C |
| Cc1nc2cccnc2n2c(-c3cc(C(C)(C)O)ncc3Cl)nnc12 | -1.96 °C |
| Cc1ccc(C(=O)Nc2cc(N3CCN(C)CC3)cc(C(F)(F)F)c2)cc1-n1cc(-c2cnn(C)c2C)nn1 | -2.13 °C |
| CCn1c(-c2nonc2N)nc2ccccc21 | -0.33 °C |
| C[C@@H](Oc1cc(-n2cnc3ccc(OC4CCN(C)CC4)cc32)sc1C(N)=O)c1ccccc1Cl | -2.01 °C |
| CC(C)(O)[C@H]1CC[C@H](Nc2ccc3ncc(-c4cccc(C(F)(F)F)c4)n3n2)CC1 | -0.97 °C |

| SMILES | ΔTm |
| --- | --- |
| Cc1c(CCC(=O)O)cccc1NC(=O)[C@@H](c1ccc(-c2cncc(Cl)c2)c(F)c1)C1CCCC1 | 0.73 °C |
| CCOC(=O)c1ccc(CN(Cc2ccc(-c3cccc(S(C)(=O)=O)c3)cc2)S(=O)(=O)c2c(C)cc(C)cc2C)o1 | -4.78 °C |
| CS(=O)(=O)NC(=O)CCC/C=C\C[C@H]1C(=O)C[C@@H](O)[C@@H]1/C=C/[C@@H](O)COc1ccccc1 | -2 °C |
| CNC(=O)c1c(F)cccc1Nc1nc(Nc2cc3c(cc2OC)CCN3C(=O)CN(C)C)nc2[nH]ccc12 | -1.02 °C |
| C[C@H](CCC(=O)O)[C@H]1CC[C@H]2[C@@H]3CC[C@@H]4C[C@H](O)CC[C@]4(C)[C@H]3C[C@H](O)[C@]12C | -3.05 °C |
| Fc1ccc(Cl)cc1-c1nc(Nc2ccncc2)c2nccnc2n1 | -2.28 °C |
| Fc1cccc(-n2cnc3c(NCc4nc5c(F)c(F)ccc5[nH]4)nc(N4CCOCC4)nc32)c1 | 0.39 °C |
| COc1ccccc1-c1cc(Nc2cccc(CS(N)(=O)=O)c2)ncn1 | -0.36 °C |
| COCc1c(-c2cc3cc(C)cc(OC)c3s2)c2c(N)ncnn2c1CN[C@@H]1CCNC1=O | 1.53 °C |
| Cc1ncsc1-c1ccc(CNC(=O)[C@@H]2C[C@@H](O)CN2C(=O)[C@@H](NC(=O)C2(F)CC2)C(C)(C)C)c(OCCOc2ccc(CN3CCN(c4cc(-c5ccccc5O)nnc4N)CC3)cc2)c1 | 13.5 °C |
| COc1ccccc1[C@@H]1CNCCC12CCN(C(=O)[C@](OC)(c1ccccc1)C(F)(F)F)CC2 | -0.33 °C |
| CN[C@@H]1CC[C@@H](c2ccc(Cl)c(Cl)c2)c2ccccc21 | -1.03 °C |
| Cc1cc(S(=O)(=O)N2CC(C)(C)c3cc(-c4ccc(C(F)(F)F)cc4)ccc32)ccc1OCC(=O)O | 0.64 °C |
| COCCOCn1c(S(C)(=O)=O)nc2c1c(=O)n(C)c(=O)n2C | -12.2 °C |
| CN1CCN(c2ccc(/C=C(\C#N)c3ccccc3Br)cc2)CC1 | -4.31 °C |
| O=C(Cc1ccccc1)Nc1nnc(N2C[C@H]3C[C@@H]2CN3c2cccnn2)s1 | -1.06 °C |
| Cc1cc(OCCC(C)(C)O)cc(C)c1-c1ccc(F)c2c1CC[C@H]2Oc1ccc2c(c1)OC[C@H]2CC(=O)O | -2.75 °C |
| Cc1cn(CCN2CCN(c3ccccc3-c3cc(C#N)cc(C(=O)NCCCN4CCCC4)c3)CC2)c2ccccc12 | -2.78 °C |
| C=CC[C@@H]1/C=C(\C)C[C@H](C)C[C@H](OC)[C@H]2O[C@@](O)(C(=O)C(=O)N3CCCC[C@H]3C(=O)O[C@H](/C(C)=C/[C@@H]3CC[C@@H](O)[C@H](OC)C3)[C@H](C)[C@@H](O)CC1=O)[C@H](C)C[C@@H]2OC | -1.85 °C |

Molecular target: T1, Transcription intermediary factor 1-alpha (Homo sapiens) (UniProt O15164)
T1 sequence (whole entry): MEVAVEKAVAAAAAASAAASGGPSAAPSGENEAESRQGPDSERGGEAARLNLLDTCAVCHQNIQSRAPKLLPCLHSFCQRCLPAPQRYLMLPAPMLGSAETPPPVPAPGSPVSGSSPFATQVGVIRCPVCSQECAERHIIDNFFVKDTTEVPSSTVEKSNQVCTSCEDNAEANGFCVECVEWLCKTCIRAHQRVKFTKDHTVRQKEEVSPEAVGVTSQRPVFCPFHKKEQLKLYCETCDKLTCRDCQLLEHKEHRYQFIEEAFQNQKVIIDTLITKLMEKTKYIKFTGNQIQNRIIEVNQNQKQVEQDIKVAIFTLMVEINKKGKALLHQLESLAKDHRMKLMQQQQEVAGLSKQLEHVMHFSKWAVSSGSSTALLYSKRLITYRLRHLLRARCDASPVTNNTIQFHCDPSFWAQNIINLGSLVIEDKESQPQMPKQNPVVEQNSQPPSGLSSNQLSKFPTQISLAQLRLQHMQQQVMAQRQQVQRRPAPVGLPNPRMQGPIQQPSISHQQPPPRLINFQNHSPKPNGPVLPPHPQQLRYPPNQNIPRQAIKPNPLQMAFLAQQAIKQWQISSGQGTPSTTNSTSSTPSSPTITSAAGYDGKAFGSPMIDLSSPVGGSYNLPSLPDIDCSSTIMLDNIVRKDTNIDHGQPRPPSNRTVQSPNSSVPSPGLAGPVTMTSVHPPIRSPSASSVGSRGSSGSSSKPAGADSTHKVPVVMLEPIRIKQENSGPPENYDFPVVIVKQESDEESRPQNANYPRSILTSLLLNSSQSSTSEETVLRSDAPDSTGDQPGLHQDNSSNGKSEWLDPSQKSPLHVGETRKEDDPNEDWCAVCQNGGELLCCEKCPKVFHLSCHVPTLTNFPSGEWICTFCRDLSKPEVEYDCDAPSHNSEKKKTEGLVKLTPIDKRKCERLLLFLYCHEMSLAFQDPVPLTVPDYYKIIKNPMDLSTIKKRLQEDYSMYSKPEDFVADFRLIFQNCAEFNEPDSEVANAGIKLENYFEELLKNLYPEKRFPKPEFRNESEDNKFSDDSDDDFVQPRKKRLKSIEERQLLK
Details: Compound concentration 20.0 uM, Protein concentration 2.0 uM, Result type QC Liability

| SMILES | ΔTm |
| --- | --- |
| Nc1ncc2c(n1)-c1c([nH]c3ccc(C4CC4)cc13)CCCC2 | -1.92 °C |
| COc1ccc(C(F)(F)F)cc1NC(=O)Nc1ccc(Oc2cc(C)nc(N)n2)c2ccccc12 | -0.94 °C |
| COc1cc2ncnc(N[C@H](C)c3ccccc3)c2cc1OC1CCN(S(C)(=O)=O)CC1 | -1.88 °C |
| CCOC(=O)N1CCC(CN(Cc2ccc(Cl)cc2)Cc2ccc([N+](=O)[O-])s2)C1 (stereo not drawn) | -4.19 °C |
| CC(=O)c1c(C)c2cnc(Nc3ccc(N4CCN(CCCCNC(=O)COc5cccc6c5C(=O)N(C5CCC(=O)NC5=O)C6=O)CC4)cn3)nc2n(C2CCCC2)c1=O (stereo not drawn) | -3.15 °C |
| COc1cc(N[C@@H]2CCCC[C@]2(O)C(F)(F)F)ccc1F | -2.59 °C |
| Cn1cc(C(=O)O)c2ccc(N3CCC(OCc4c(-c5c(Cl)cccc5Cl)noc4C4CC4)CC3)cc21 | -2.91 °C |
| O=C(O)[C@]1(Cc2cccc(Nc3nccs3)n2)CC[C@@H](Oc2cccc(Cl)c2F)CC1 | -1.24 °C |
| Cc1nc2cccnc2n2c(-c3cc([C@@]4(O)CCCOC4)ccc3Cl)nnc12 | 0.37 °C |
| CCN(C(=O)CO)[C@H]1CN(/C(=N\C#N)Nc2cccc(OC(F)F)c2)N=C1c1ccc(Cl)c(Cl)c1 | 0.3 °C |
| CN1Cc2nccc(-c3cn(C)nc3-c3ccc(F)cc3)c2C1=O | -1.67 °C |
| Cc1c(N2CCCC2)nc2ccc(Br)cc2c1C(=O)NC[C@H](CCC(=O)O)c1ccccc1Cl | 0.3 °C and -2.24 °C |
| COC(=O)c1ccc2c(c1)NC(=O)/C2=C(\Nc1ccc(-c2nccn2C)cc1)c1ccccc1 | -3.33 °C |
| CC(C)(C#Cc1ccc(NC(=O)COc2ccccc2C(=O)c2ccccc2)c(Cl)c1)C(=O)O | 0.79 °C |
| CSc1nc2c(c(=O)n(C)c(=O)n2C)n1C | -0.92 °C |
| Cc1nc2cccnc2n2c(-c3cc(C(C)(C)O)ncc3Cl)nnc12 | -2.03 °C |
| Cc1ccc(C(=O)Nc2cc(N3CCN(C)CC3)cc(C(F)(F)F)c2)cc1-n1cc(-c2cnn(C)c2C)nn1 | -1.79 °C |
| CCn1c(-c2nonc2N)nc2ccccc21 | -1.27 °C |
| C[C@@H](Oc1cc(-n2cnc3ccc(OC4CCN(C)CC4)cc32)sc1C(N)=O)c1ccccc1Cl | -2.55 °C |
| CC(C)(O)[C@H]1CC[C@H](Nc2ccc3ncc(-c4cccc(C(F)(F)F)c4)n3n2)CC1 | -1.82 °C |

| SMILES | ΔTm |
| --- | --- |
| Cc1c(CCC(=O)O)cccc1NC(=O)[C@@H](c1ccc(-c2cncc(Cl)c2)c(F)c1)C1CCCC1 | 0.32 °C |
| CCOC(=O)c1ccc(CN(Cc2ccc(-c3cccc(S(C)(=O)=O)c3)cc2)S(=O)(=O)c2c(C)cc(C)cc2C)o1 | 0.5 °C |
| CS(=O)(=O)NC(=O)CCC/C=C\C[C@H]1C(=O)C[C@@H](O)[C@@H]1/C=C/[C@@H](O)COc1ccccc1 | -0.45 °C |
| CNC(=O)c1c(F)cccc1Nc1nc(Nc2cc3c(cc2OC)CCN3C(=O)CN(C)C)nc2[nH]ccc12 | -1.89 °C |
| C[C@H](CCC(=O)O)[C@H]1CC[C@H]2[C@@H]3CC[C@@H]4C[C@H](O)CC[C@]4(C)[C@H]3C[C@H](O)[C@]12C | -3.23 °C |
| Fc1ccc(Cl)cc1-c1nc(Nc2ccncc2)c2nccnc2n1 | -1.86 °C |
| Fc1cccc(-n2cnc3c(NCc4nc5c(F)c(F)ccc5[nH]4)nc(N4CCOCC4)nc32)c1 | -0.44 °C |
| COc1ccccc1-c1cc(Nc2cccc(CS(N)(=O)=O)c2)ncn1 | -0.57 °C |
| COCc1c(-c2cc3cc(C)cc(OC)c3s2)c2c(N)ncnn2c1CN[C@@H]1CCNC1=O | 0.22 °C |
| Cc1ncsc1-c1ccc(CNC(=O)[C@@H]2C[C@@H](O)CN2C(=O)[C@@H](NC(=O)C2(F)CC2)C(C)(C)C)c(OCCOc2ccc(CN3CCN(c4cc(-c5ccccc5O)nnc4N)CC3)cc2)c1 | 0 °C |
| COc1ccccc1[C@@H]1CNCCC12CCN(C(=O)[C@](OC)(c1ccccc1)C(F)(F)F)CC2 | 0.2 °C |
| CN[C@@H]1CC[C@@H](c2ccc(Cl)c(Cl)c2)c2ccccc21 | -3.59 °C |
| Cc1cc(S(=O)(=O)N2CC(C)(C)c3cc(-c4ccc(C(F)(F)F)cc4)ccc32)ccc1OCC(=O)O | 0.9 °C |
| COCCOCn1c(S(C)(=O)=O)nc2c1c(=O)n(C)c(=O)n2C | 0.18 °C |
| CN1CCN(c2ccc(/C=C(\C#N)c3ccccc3Br)cc2)CC1 | -4.7 °C |
| O=C(Cc1ccccc1)Nc1nnc(N2C[C@H]3C[C@@H]2CN3c2cccnn2)s1 | -2.54 °C |
| Cc1cc(OCCC(C)(C)O)cc(C)c1-c1ccc(F)c2c1CC[C@H]2Oc1ccc2c(c1)OC[C@H]2CC(=O)O | -2.29 °C |
| Cc1cn(CCN2CCN(c3ccccc3-c3cc(C#N)cc(C(=O)NCCCN4CCCC4)c3)CC2)c2ccccc12 | -1.92 °C |
| C=CC[C@@H]1/C=C(\C)C[C@H](C)C[C@H](OC)[C@H]2O[C@@](O)(C(=O)C(=O)N3CCCC[C@H]3C(=O)O[C@H](/C(C)=C/[C@@H]3CC[C@@H](O)[C@H](OC)C3)[C@H](C)[C@@H](O)CC1=O)[C@H](C)C[C@@H]2OC | -0.9 °C |
